For two molecules, outcome and AC50 results are on record in PubChem BioAssay (EPA / NIEHS).

Results filed as inconclusive are left out. Activity calls are given as the source filed them. Rule for the calls, unless noted: active = hit-call score of the fitted dose curve at least 0.9, where 1 is the maximum; inactive = score below 0.9.

In experiment [1] the test system is Brachyury (BRA) Protein Expression, Deisenroth Lab, TBXT (gene 6862). The experiment is described as follows: CCTE_Deisenroth_DEVTOX-GLR_legacy_Bra: (Legacy) CCTE's DevTox GLR-Endo Assay Evaluation of Brachyury (BRA) Protein Expression, Deisenroth Lab (AID 2284329). The method, boiled down:
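RUES2-GLR human pluripotent cells differentiated 48 h with two 24-h-interval chemical exposures (1 nM - 200 uM, 10 points); fixed, nuclear-stained, imaged. Bra+ cell percentage (intensity 5x BMAD above pluripotent control median) fitted relative to 0.2% DMSO.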

Experiment [2] is described as follows: CCTE_Deisenroth_DEVTOX-GLR_legacy_CellCount: (Legacy) Viability Assessment in CCTE's DevTox GLR-Endo Assay, Deisenroth Lab (AID 2284331). Particulars: actives raise or lower the signal. The method, boiled down: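 Viability is taken from imaged nuclei counts in fixed RUES2-GLR cultures after 48 h of differentiation under two 24 h-spaced chemical exposures, 10 concentrations from 1 nM to 200 uM, gain or loss versus DMSO baseline.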

Experiment [3] relates to SRY-box transcription factor 17 (SOX17) Protein Expression, Deisenroth Lab, SOX17 (gene 64321). The experiment is described as follows: CCTE_Deisenroth_DEVTOX-GLR_legacy_Sox17: (Legacy) CCTE's DevTox GLR-Endo Assay Evaluation of SRY-box transcription factor 17 (SOX17) Protein Expression, Deisenroth Lab (AID 2284341). Particulars: actives raise or lower the signal. The method, boiled down: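 Endoderm-differentiation readout in RUES2-GLR human pluripotent cells at 48 h, concentrations spanning 1 nM - 200 uM. Sox17-positive cells divided by total cell count; gain or loss relative to DMSO solvent control, n=4 experimental replicates.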

Experiment [4] deals with SRY-box transcription factor 2 (SOX2) Protein Expression, Deisenroth Lab, SOX2 (gene 6657). The experiment is described as follows: CCTE_Deisenroth_DEVTOX-GLR_legacy_Sox2: (Legacy) CCTE's DevTox GLR-Endo Assay Evaluation of SRY-box transcription factor 2 (SOX2) Protein Expression, Deisenroth Lab (AID 2284346). An outline of the steps:
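RUES2-GLR human pluripotent cells seeded 24 h, then differentiated 48 h in defined media with two chemical doses 24 h apart (10-point, 1 nM–200 uM). Fixed, nuclear-stained, imaged; % Sox2+ cells (>5x BMAD over endoderm control median), DMSO-subtracted, fitted upward.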

The test system is the same in experiment [5]. The experiment is described as follows: CCTE_Deisenroth_DEVTOX-GLR_Endo_SOX2: CCTE's DevTox GLR-Endo Assay Evaluation of SRY-box transcription factor 2 (SOX2) Protein Expression, Deisenroth Lab (AID 2284412; active = hit-call score of the fitted dose curve at least 0.9, where 1 is the maximum). The method, boiled down:
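RUES2-GLR human pluripotent cells were seeded 24 h, then differentiated 48 h with two chemical exposures 24 h apart. Cells were fixed, nuclei stained and imaged by high-content microscopy. Endpoint is %SOX2+ cells over cell count, minus 0.2% DMSO control; 10-point series 1 nM–200 uM.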

Experiment [6] relates to SRY-box transcription factor 17 (SOX17) Protein Expression, Deisenroth Lab, SOX17 (gene 64321). The experiment is described as follows: CCTE_Deisenroth_DEVTOX-GLR_Endo_SOX17: CCTE's DevTox GLR-Endo Assay Evaluation of SRY-box transcription factor 17 (SOX17) Protein Expression, Deisenroth Lab (AID 2284413). The method, boiled down:
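Endpoint: % change in SOX17+ fraction (SOX17+ cells / cell count) vs 0.2% DMSO solvent control. RUES2-GLR reporter cells, 48 h endoderm differentiation, two doses at 24 h intervals, high-content fluorescence imaging, 5 fields/well.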

In experiment [7] the test system is Brachyury (BRA) Protein Expression, TBXT (gene 6862). The experiment is described as follows: CCTE_Deisenroth_DEVTOX-GLR_Endo_BRA: CCTE's DevTox GLR-Endo Assay Evaluation of Brachyury (BRA) Protein Expression, Deisenroth Lab (AID 2284417). The method, boiled down: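 Read-out: BRA+ cell count divided by total cell count by high-content imaging (5 fields per well), expressed relative to 0.2% DMSO solvent control. RUES2-GLR cells dosed twice over a 48 h differentiation; concentrations 1 nM - 200 uM.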

Experiment [8] can be described thus: CCTE_Deisenroth_DEVTOX-GLR_Endo_CellCount: Viability Assessment in CCTE's DevTox GLR-Endo Assay, Deisenroth Lab (AID 2284420). An outline of the steps:
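Measured 48 h after dosing: fluorescent nuclei counted by imaging in human RUES2-GLR cells under defined differentiation media, tested at 1 nM - 200 uM. Values are percent cell-count change relative to 0.2% DMSO.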

Experiment [9] has as its system SRY-box transcription factor 2 (SOX2) Protein Expression, Deisenroth Lab, SOX2 (gene 6657). The experiment is described as follows: CCTE_Deisenroth_DEVTOX-GLR_Pluri_SOX2: CCTE's DevTox GLR-Pluri Assay Evaluation of SRY-box transcription factor 2 (SOX2) Protein Expression, Deisenroth Lab (AID 2284428). The method, boiled down: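 Percent SOX2+ RUES2-GLR cells, determined by fluorescence microscopy after 48 h and two 24-h-interval chemical exposures spanning 1 nM–200 uM, served as the endpoint. Values are expressed relative to 0.2% DMSO; total cell counts assessed viability.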

Experiment [10] has as its system Brachyury (BRA) Protein Expression, Deisenroth Lab, TBXT (gene 6862). The experiment is described as follows: CCTE_Deisenroth_DEVTOX-GLR_Pluri_BRA: CCTE's DevTox GLR-Pluri Assay Evaluation of Brachyury (BRA) Protein Expression, Deisenroth Lab (AID 2284429; active = hit-call score of the fitted dose curve at least 0.9, where 1 is the maximum). An outline of the steps: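 Human pluripotent RUES2-GLR cells, seeded 24 h, were differentiated 48 h in defined media with two chemical doses at 24-h intervals (10-point, 1 nM - 200 uM). Readout: percent BRA+ cells by fluorescent reporter imaging, minus 0.2% DMSO control.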

Experiment [11] is described as follows: CCTE_Deisenroth_DEVTOX-GLR_Pluri_CellCount: Viability Assessment in CCTE's DevTox GLR-Pluri Assay Evaluation of Total Cell Counts, Deisenroth Lab (AID 2284430). The method, boiled down: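 RUES2-GLR human pluripotent cells, seeded 24 h, then differentiated 48 h with two chemical exposures 24 h apart; 10-point series 1 nM - 200 uM. Fixed, nuclear-stained, imaged (5 fields/well); nuclei count as % change vs 0.2% DMSO.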

Experiment [12] has as its system SRY-box transcription factor 17 (SOX17) Protein Expression, Deisenroth Lab, SOX17 (gene 64321). The experiment is described as follows: CCTE_Deisenroth_DEVTOX-GLR_Pluri_SOX17: CCTE's DevTox GLR-Pluri Assay Evaluation of SRY-box transcription factor 17 (SOX17) Protein Expression, Deisenroth Lab (AID 2284427; active = hit-call score of the fitted dose curve at least 0.9, where 1 is the maximum). An outline of the steps:
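Using an inducible fluorescent SOX17 reporter in human pluripotent RUES2-GLR cells, compounds (1 nM - 200 uM) were given twice over 48 h differentiation. Percent SOX17+ cells minus DMSO control came from high-content image analysis.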

On to `Oc1cc(O)c2c(c1)O[C@H](c1ccc(O)c(O)c1)[C@@H](O)C2`, for which the outcome in experiment [1], in experiment [4], in [5] and in [11] was inactive. Moreover, the AC50 (commonly the concentration giving half of the maximal activity seen) in experiment [2] is 167 µM (active); in experiment [3] it was 144 µM (active); in experiment [6], 146 µM (active); in experiment [7] it was 0.000133 µM (active); in experiment [8], 167 µM (active); in experiment [9], 5.13 µM (active). Also, in experiment [10], the AC50 was 157 µM (active).

As to `c1cc(-c2cnn3cc(-c4ccc(OCCN5CCCCC5)cc4)cnc23)ccn1`, the AC50 was 20 µM (active) in [1]; 20 µM (active) in [2]; 24.6 µM (active) in experiment [3]; 5.11 µM (active) in experiment [4]; 30.1 µM (active) in experiment [5]; 24.1 µM (active) in experiment [6]. The concentration at half-maximal activity (AC50) in experiment [7] is 1.44 µM (active); in [8], 20 µM (active); in experiment [9] it was 3.94 µM (active); in experiment [10], 3.02 µM (active); in [11] it was 3.39 µM (active). Moreover, the result in [12] was inactive.
